“And” between values parts separate entries of the source, which are not always exact repeats. Identical values can stand only once. The panel holds about 83,000 compounds, 20% with a hit somewhere; the sample as a whole holds those more often.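 96-well plates, one dose, 48 hours. Percent growth reported; active if below 10.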 The source made the active and inactive calls.
System: MDA-MB-468 breast
Assay: NCI-60 one-dose screen, 48 h (100 = growth as untreated, 0 = no growth, -100 = all killed)
Details: 10 µM unless noted

| Structure (SMILES) | growth |
| --- | --- |
| COc1ccc(C=Nc2c(C(=O)Nc3cccc(Cl)c3C)sc3nc(C)c(C(=O)/C=C/c4ccc(OC)cc4)cc23)cc1 | 17.3% (inactive) |
| COc1cc(/C=N/NC(=O)c2cnn3c2NC(c2ccccc2)C3)ccc1OCc1ccccc1 (stereo unspecified) | 1.21% (active) |
| CN(C)CCCN1c2ccccc2Sc2ccc(Cl)cc21 | 9.1% (active) and 105% (inactive) and 77.4% (inactive) |
| N/C(=N\OC(=O)CSc1nc2ccccc2s1)c1ccc(Cl)cc1 | 100% (inactive) |
| CCCCCCCCn1ccc2cc(NC(=O)Cn3cc(CN4CCC(C)CC4)nn3)ccc21 | -52.9% (active) |
| C=CC1=C(C(=O)O)N2C(=O)[C@@H](NC(=O)/C(=N\O)c3csc(N)n3)[C@H]2SC1 (stereo in doubt) | 96.1% (inactive) |
| C[N+]1=C(/C=C\C=C\c2ccccc2)C(C)(C)c2ccccc21 | -14.9% (active) |
| CN1CCN(c2ccc3nc4c(nc3c2C(F)(F)F)C(=O)c2ncccc2C4=O)CC1 | -62.4% (active) |
| Cc1ccc(S(=O)(=O)NCCNc2nccc(-c3c(-c4cccc(N)c4)nc4sccn34)n2)cc1 | 63.2% (inactive) |
| CC(=O)/C(N=Nc1ccc(S(=O)(=O)c2ccc(N=N/C(C(C)=O)=C(/C)O)cc2)cc1)=C(\C)O | 108% (inactive) |
| CN1CCC2(CC1)NC(=O)c1c(c3ccc(Cl)c(Cl)c3n1C)C2C#N (stereo unspecified) | 9.36% (active) |
| CCCn1cnc2c(c1=N)C(c1ccc(Cl)cc1)c1sc3c(C)cccc3c1O2 (stereo unspecified) | 30.9% (inactive) |
| COc1cc2cc(Oc3ccc(NC(=O)Nc4ccc(Cl)c(C(F)(F)F)c4)cc3)c(C)nc2cc1OCCN1CCOCC1 | -13.5% (active) |
| CCC(C)CC(C)C(=O)c1c(O)ccn(O)c1=O (stereo unspecified) | 13.8% (inactive) |
| Oc1cc(Nc2ccnc3cc(Cl)ccc23)c2ncccc2c1 | 47.4% (inactive) |
| CC(=O)Nc1ccc(S(=O)(=O)N/N=C\c2ccc(Cl)c(Cl)c2)cc1 | 100% (inactive) |
| CN(Cc1cnc2nc(N)nc(N)c2n1)c1c(Cl)cc(C(=O)NC(CCC(=O)O)C(=O)O)cc1Cl (stereo unspecified) | 15.3% (inactive) |
| Cc1nc2sc(C(=O)Nc3cccc(Cl)c3C)c(N)c2cc1C(C)O (stereo unspecified) | 25.4% (inactive) |
| Clc1ccc2c(NCCCn3ccnc3)c3oc4ccccc4c3nc2c1 | 39.7% (inactive) |
| CCOC(=O)C(CSC(c1ccccc1)(c1ccccc1)c1ccccc1)NC(=O)C(CSC(c1ccccc1)(c1ccccc1)c1ccccc1)NC(c1ccccc1)(c1ccccc1)c1ccccc1 (stereo unspecified) | 101% (inactive) |
| COC(=O)[C@@H]1CCCN1C(=O)[C@@H]1CCCN1C(=O)[C@H](Cc1ccccc1)NC(=S)Nc1cc(C(F)(F)F)cc(C(F)(F)F)c1 | 89% (inactive) |
| O=[N+]([O-])c1ccc(N/N=C\c2cc(Cl)ccc2O)nc1 | -2.47% (active) |
| CN(C)CCNc1cccc2sc3ccc(O)cc3c(=O)c12 | 28.1% (inactive) |
| COc1ccc(-c2cc(C(=O)N3N=C(c4ccc(N)cc4)CC3c3ccc(Cl)cc3)c3ccccc3n2)cc1 (stereo unspecified) | 18.4% (inactive) |
| Nc1nc(N)c2[nH]cnc2n1 | 69.9% (inactive) |
| O=C1[C@H]2Cc3c([nH]c4ccccc34)[C@H](c3ccc(Cl)cc3)N2C(=O)CN1C1CCN(Cc2c(Cl)cccc2Cl)CC1 | 57.5% (inactive) |

From PubChem BioAssay (NCI)
